Results filed as inconclusive are left out. Activity calls are given as the source filed them. Unless noted, calls come from the whole dose curve; as a rule, active = well fitted curve in the direction sought with a large enough effect in the repeat runs; inconclusive = weak or mixed curves; inactive = no such curve, though single readings can be large; an effect the other way counts as inactive or inconclusive.
Legend:
[1] = qHTS assay to identify small molecule agonists of the sonic hedgehog signaling (Shh) pathway (AID 1259368; calls by dose curve;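 note: NIH/3T3-derived 3T3Gli1-Luc cells carrying a stable Gli1-driven firefly luciferase reporter; series mostly up to about 92 µM; nearly all actives have a fitted effect of over 15% in size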)
Outline: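 Hedgehog pathway agonism scored by increased firefly luciferase luminescence in 3T3Gli1-Luc cells treated 24 hr at 37 C; detection used a 30 min room-temperature reagent incubation.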

[2] = qHTS assay to identify small molecule antagonists of the sonic hedgehog signaling (Shh) pathway (AID 1259369; calls by dose curve; note: nearly all actives have a fitted effect of over 45% in size)
Outline: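 NIH/3T3 stable Gli1-Luc clone, 2,000 cells/well, 4hr settle; cpd + conditioned medium 24hr; Luc reagent 30min RT; luminescence.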

[3] = target: Estrogen receptor beta (Homo sapiens) (UniProt Q92731); assay: qHTS assay to identify small molecule agonists of the estrogen receptor beta (ER-beta) signaling pathway (AID 1259377; active = well fitted activation curve with a large enough effect in the signal ratio in the repeat runs, not every such curve was filed as active; the % refers to the signal ratio)
Outline: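 Read-out: beta-lactamase FRET fluorescence. Cell line: ER-beta-UAS-bla HEK293T in 2% charcoal-stripped FBS. Exposure: 16 hr at 37C. Substrate step: 2 h at room temperature.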

[4] = target: Estrogen receptor beta (Homo sapiens) (UniProt Q92731); assay: qHTS assay to identify small molecule antagonists of the estrogen receptor beta (ER-beta) signaling pathway (AID 1259378; active = well fitted inhibition curve with a large enough effect in the signal ratio in the repeat runs, not every such curve was filed as active; the % refers to the signal ratio)
Outline: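 Antagonist mode: compounds added to beta-lactamase reporter HEK293T ER-beta-UAS cells stimulated with E2 (1nM final), 16 hr at 37C. LiveBLAzer B/G FRET substrate, 2 hours room temperature, fluorescence read-out.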

[5] = qHTS assay to identify small molecule agonists of the androgen receptor (AR) signaling pathway in the presence of an antagonist - cell viability counter screen (AID 1259379);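 note: MDA-kb2 human breast cancer cells carrying an MMTV luciferase reporter; series mostly up to about 92 µM; nearly all actives have a fitted effect of over 25% in size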
Outline: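 MDA-kb2 viability measured by CellTiter-Fluor fluorescence in the same wells as the luciferase signal; nilutamide 3.0uM final; 15-point compound titration; 16 hr at 37C.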

[6] = qHTS assay to identify small molecule agonists of the estrogen receptor beta (ER-beta) signaling pathway - cell viability counter screen (AID 1259380); note: nearly all actives have a fitted effect of over 30% in size
Outline: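 Measured: luminescence from CellTiter-Glo after 30 min at room temperature, added to wells already read for the LiveBLAzer FRET reporter (2 hr substrate); ER-beta-UAS-bla HEK293T cells had 16 hr compound treatment at 37C, 5% CO2.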

[7] = qHTS assay to identify small molecule antagonists of the estrogen receptor beta (ER-beta) signaling pathway - cell viability counter screen (AID 1259382);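 note: HEK293T cells carrying ER-beta-UAS-bla reporter stimulated with estradiol; series mostly up to about 92 µM; nearly all actives have a fitted effect of over 55% in size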
Outline: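 Readout: luminescence, CellTiter-Glo, same wells as bla assay. System: ER-beta-UAS-bla GripTite HEK293T, 2% charcoal-stripped FBS. Exposure: compounds plus 1nM 17-beta-estradiol, 16 hr, 37C.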

[8] = qHTS assay to identify small molecule agonists or antagonists of the thyroid stimulating hormone receptor (TSHR) signaling pathway - wild type cell line counter screen (AID 1259384; calls by dose curve)
Outline: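 Counter screen in untransfected Hek293: compounds (15-point titration, triplicate) plus phosphodiesterase inhibitor Ro20-1724 added after 18 h plating; 30 min RT. Intracellular cAMP via competitive d2/cryptate immunoassay, 1 h incubation.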

[9] = target: Thyrotropin receptor (Homo sapiens) (UniProt P16473); assay: qHTS assay to identify small molecule antagonists of the thyroid stimulating hormone receptor (TSHR) signaling pathway (AID 1259385; calls by dose curve; note: nearly all actives have a fitted effect of over 20% in size)
Outline: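 Antagonist mode: compound-treated TSHR-expressing HEK293 cells were stimulated with 1.5 ng/mL TSH (final) in presence of Ro20-1724 for 30 min at RT. HTRF cAMP detection after 1 h; each compound tested at 15 concentrations, triplicate.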

[10] = qHTS assay to identify small molecule agonists of the estrogen receptor alpha (ER-alpha) signaling pathway in the presence of an antagonist - cell viability counter screen (AID 1259386);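 note: series mostly up to about 92 µM; cells exposed to compounds for 22 h at 37 °C before the viability read; nearly all actives have a fitted effect of over 30% in size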
Outline: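 The test measures whether compounds kill ER-alpha reporter cells (VM7Luc4E2) under antagonist co-treatment (ICI-182,780, 10.0nM). Fluorescence from CellTiter-Fluor is read after a 22hr exposure.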

[11] = target: Progesterone receptor (Homo sapiens) (UniProt P06401); assay: qHTS assay to identify small molecule agonists of the progesterone receptor (PR) signaling pathway (AID 1346784; calls by dose curve; note: nearly all actives have a fitted effect of over 30% in size)
Outline: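 Compounds were tested for PR agonism in HEK 293T cells bearing a beta-lactamase gene under UAS control. Treatment lasted 16 hr at 37C; signal came from fluorescence of a FRET substrate.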

[12] = target: Progesterone receptor (Homo sapiens) (UniProt P06401); assay: qHTS assay to identify small molecule antagonists of the progesterone receptor (PR) signaling pathway (AID 1346795; active = well fitted inhibition curve with a large enough effect in the signal ratio in the repeat runs, not every such curve was filed as active; the % refers to the signal ratio)
Outline: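 In HEK293T cells bearing the PR-UAS-bla reporter, compound effects on promegestone-driven (1 nM) beta-lactamase expression are assessed after 16 hr using a fluorescent FRET substrate incubated 2 hr at room temperature.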

[13] = qHTS assay to identify small molecule antagonists of the progesterone receptor (PR) signaling pathway - cell viability counter screen (AID 1346798); note: series mostly up to about 92 µM; nearly all actives have a fitted effect of over 50% in size
Outline: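 Following a 4 hr attachment, PR-UAS-bla HEK293T cells in charcoal-stripped FBS medium were exposed to compounds with R5020 for 16 hr; CellTiter-Glo was added and luminescence read after 30 min at room temperature.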

[14] = qHTS assay to identify small molecule agonists of the progesterone receptor (PR) signaling pathway - cell viability counter screen (AID 1346799; calls by dose curve; note: nearly all actives have a fitted effect of over 45% in size)
Outline: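 Here, 3,000 PR-UAS-bla HEK293T cells per well were treated with compounds for 16 hr after a 6 hr preincubation at 37C and 5% CO2; cell viability is the CellTiter-Glo luminescence signal.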

[15] = qHTS assay to identify small molecule antagonists of the TGF-beta/Smad signaling pathway - cell viability counter screen (AID 1346824); note: nearly all actives have a fitted effect of over 50% in size
Outline: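 Cytotoxicity counter-screen run in the same wells as the beta-lactamase Smad reporter read: CellTiter-Glo luminescence after 30 min at room temperature. HEK 293T SBE-bla cells had 5 hr compound exposure at 37 C with TGF-beta1 (0.25 ng/mL stock).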

[16] = qHTS assay to identify small molecule agonists of the TGF-beta/Smad signaling pathway - cell viability counter screen (AID 1346829); note: top concentration of the series differs between compounds; nearly all actives have a fitted effect of over 45% in size
Outline: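 Luminescence from CellTiter-Glo, read after a 30 min room-temperature incubation, gives cell viability of SBE-bla HEK 293T cells treated 5 hr with compounds at 37 C.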

[17] = qHTS assay to identify small molecule agonists of the TGF-beta/Smad signaling pathway (AID 1346859; active = well fitted activation curve with a large enough effect in the signal ratio in the repeat runs, not every such curve was filed as active; the % refers to the signal ratio; note: series mostly up to about 77 µM)
Outline: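 Each well held 4,000 SBE-bla HEK 293T cells incubated overnight before compound addition; 5 hr later the cleavable FRET substrate went on for 2 hr at room temperature, and fluorescence was read at two emissions.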

[18] = target: Thyrotropin-releasing hormone receptor (Homo sapiens) (UniProt P34981); assay: qHTS assay to identify small molecule antagonists of the thyrotropin-releasing hormone receptor (TRHR) signaling pathway (AID 1346877; active = well fitted inhibition curve with a large enough effect in the repeat runs, not every such curve was filed as active; note: series mostly up to about 51 µM)
Outline: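 Overnight-plated (18 h, 37 °C) HEK293 cells expressing TRHR were dye-loaded 2 h, treated with compound, then stimulated with TRH at 1 nM final. Fluorescence intensity was captured every second for 3 min.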

[19] = target: Androgen receptor (Homo sapiens) (UniProt P10275); assay: qHTS assay to identify small molecule agonists of the androgen receptor (AR) signaling pathway in the presence of an antagonist (AID 1259381; calls by dose curve; note: nearly all actives have a fitted effect of over 15% in size)
Outline: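 Luminescent ONE-Glo read, 30min at room temperature, follows 16hr compound exposure (15 concentrations) of MDA-kb2 cells at 37C, 0% CO2, with nilutamide added at 3.0uM final.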

[20] = target: Estrogen receptor (Homo sapiens) (UniProt P03372); assay: qHTS assay to identify small molecule agonists of the estrogen receptor alpha (ER-alpha) signaling pathway in the presence of an antagonist (AID 1259383; calls by dose curve; note: top concentration of the series differs between compounds; nearly all actives have a fitted effect of over 15% in size)
Outline: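 Quantitative HTS confirmation: compounds titrated at 15 concentrations onto estrogen-deprived VM7Luc4E2 cells carrying a four-ERE luciferase construct, with ICI-182,780 present at 10.0nM final. Signal is luminescence after 22hr exposure.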

Measured: Potency

Chain of Progesterone receptor (Homo sapiens) (P06401 whole entry, looked up): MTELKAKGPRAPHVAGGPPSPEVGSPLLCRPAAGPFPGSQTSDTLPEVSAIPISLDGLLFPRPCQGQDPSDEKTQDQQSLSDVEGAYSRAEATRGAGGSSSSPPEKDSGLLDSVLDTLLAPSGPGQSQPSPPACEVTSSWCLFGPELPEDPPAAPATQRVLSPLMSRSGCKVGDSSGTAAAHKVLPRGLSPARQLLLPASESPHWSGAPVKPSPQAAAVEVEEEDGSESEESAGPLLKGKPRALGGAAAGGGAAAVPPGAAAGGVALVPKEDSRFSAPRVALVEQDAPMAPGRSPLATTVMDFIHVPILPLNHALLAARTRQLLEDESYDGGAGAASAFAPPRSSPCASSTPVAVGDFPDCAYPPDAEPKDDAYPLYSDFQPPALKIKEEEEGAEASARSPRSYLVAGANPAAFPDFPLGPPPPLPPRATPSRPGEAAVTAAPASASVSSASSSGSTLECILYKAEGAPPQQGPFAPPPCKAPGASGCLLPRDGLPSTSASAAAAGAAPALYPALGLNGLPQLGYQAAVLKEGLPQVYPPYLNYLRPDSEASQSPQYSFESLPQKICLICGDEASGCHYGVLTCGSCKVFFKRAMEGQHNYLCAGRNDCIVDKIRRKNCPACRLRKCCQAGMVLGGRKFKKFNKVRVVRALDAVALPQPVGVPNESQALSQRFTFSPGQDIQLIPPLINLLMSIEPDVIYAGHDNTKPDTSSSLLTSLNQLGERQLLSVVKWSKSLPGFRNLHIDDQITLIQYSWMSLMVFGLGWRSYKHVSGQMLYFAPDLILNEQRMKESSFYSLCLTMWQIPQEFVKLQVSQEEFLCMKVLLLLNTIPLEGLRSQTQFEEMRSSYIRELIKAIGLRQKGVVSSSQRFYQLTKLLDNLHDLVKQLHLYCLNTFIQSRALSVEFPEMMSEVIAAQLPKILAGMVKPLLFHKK
Chain of Estrogen receptor (Homo sapiens) (P03372 whole entry, looked up): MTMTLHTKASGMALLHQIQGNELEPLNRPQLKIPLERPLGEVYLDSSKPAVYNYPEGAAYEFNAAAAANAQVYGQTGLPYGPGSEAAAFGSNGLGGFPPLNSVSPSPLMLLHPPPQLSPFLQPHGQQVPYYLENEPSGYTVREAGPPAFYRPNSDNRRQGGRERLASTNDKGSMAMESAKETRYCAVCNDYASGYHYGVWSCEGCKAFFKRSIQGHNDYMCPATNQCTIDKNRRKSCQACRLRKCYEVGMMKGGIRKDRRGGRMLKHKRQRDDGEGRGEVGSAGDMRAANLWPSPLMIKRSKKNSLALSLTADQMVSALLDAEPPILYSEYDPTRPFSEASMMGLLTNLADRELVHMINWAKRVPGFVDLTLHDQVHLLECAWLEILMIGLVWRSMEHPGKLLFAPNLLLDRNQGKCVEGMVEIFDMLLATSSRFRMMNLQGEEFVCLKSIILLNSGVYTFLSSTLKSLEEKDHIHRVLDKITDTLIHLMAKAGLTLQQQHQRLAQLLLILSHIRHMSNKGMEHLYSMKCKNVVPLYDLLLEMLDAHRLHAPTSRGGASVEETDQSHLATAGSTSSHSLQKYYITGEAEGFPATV
Chain of Estrogen receptor beta (Homo sapiens) (Q92731 whole entry, looked up): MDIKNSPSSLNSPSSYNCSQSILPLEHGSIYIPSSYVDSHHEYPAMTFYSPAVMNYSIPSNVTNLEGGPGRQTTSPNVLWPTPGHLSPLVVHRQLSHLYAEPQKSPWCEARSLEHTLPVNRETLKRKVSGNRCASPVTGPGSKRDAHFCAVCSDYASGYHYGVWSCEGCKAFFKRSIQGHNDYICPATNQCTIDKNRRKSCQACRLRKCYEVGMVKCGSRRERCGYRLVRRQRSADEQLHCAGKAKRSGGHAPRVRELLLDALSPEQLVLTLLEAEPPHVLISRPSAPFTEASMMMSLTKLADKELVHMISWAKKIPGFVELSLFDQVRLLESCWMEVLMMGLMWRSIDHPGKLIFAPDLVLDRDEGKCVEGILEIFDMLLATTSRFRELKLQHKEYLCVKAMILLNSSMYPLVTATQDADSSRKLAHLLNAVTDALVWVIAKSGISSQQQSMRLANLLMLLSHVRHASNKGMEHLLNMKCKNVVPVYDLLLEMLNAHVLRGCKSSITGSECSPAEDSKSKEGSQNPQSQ
Chain of Thyrotropin-releasing hormone receptor (Homo sapiens) (P34981 whole entry, looked up): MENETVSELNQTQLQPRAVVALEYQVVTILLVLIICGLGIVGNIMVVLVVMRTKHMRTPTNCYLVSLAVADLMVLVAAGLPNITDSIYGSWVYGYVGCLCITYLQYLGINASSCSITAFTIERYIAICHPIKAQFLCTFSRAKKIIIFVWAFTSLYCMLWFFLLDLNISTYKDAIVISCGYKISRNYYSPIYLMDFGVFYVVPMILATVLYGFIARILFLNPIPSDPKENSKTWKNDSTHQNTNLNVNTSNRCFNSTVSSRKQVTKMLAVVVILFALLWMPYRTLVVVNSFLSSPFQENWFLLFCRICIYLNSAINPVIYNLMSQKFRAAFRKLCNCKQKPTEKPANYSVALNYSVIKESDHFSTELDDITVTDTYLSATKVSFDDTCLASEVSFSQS
Chain of Thyrotropin receptor (Homo sapiens) (P16473 whole entry, looked up): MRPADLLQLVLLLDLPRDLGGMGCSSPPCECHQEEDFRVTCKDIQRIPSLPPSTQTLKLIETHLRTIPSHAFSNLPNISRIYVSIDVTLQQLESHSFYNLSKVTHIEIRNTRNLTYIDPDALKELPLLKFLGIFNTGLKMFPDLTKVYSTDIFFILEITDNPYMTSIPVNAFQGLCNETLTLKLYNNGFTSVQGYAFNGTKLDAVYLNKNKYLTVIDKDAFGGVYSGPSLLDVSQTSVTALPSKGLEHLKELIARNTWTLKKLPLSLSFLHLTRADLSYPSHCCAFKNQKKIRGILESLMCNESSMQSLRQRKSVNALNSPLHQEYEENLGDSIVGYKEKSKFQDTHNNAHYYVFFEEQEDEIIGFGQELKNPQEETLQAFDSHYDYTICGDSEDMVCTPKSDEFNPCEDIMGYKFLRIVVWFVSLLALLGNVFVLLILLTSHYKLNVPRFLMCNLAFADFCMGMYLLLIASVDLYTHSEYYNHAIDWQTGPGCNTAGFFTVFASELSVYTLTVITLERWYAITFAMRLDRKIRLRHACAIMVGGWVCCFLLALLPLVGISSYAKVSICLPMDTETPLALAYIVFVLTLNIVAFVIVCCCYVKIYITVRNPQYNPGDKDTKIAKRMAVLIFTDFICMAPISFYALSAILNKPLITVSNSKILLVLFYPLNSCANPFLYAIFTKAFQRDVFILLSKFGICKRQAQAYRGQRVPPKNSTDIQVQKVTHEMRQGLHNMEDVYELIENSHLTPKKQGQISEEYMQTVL
Chain of Androgen receptor (Homo sapiens) (P10275 whole entry, looked up): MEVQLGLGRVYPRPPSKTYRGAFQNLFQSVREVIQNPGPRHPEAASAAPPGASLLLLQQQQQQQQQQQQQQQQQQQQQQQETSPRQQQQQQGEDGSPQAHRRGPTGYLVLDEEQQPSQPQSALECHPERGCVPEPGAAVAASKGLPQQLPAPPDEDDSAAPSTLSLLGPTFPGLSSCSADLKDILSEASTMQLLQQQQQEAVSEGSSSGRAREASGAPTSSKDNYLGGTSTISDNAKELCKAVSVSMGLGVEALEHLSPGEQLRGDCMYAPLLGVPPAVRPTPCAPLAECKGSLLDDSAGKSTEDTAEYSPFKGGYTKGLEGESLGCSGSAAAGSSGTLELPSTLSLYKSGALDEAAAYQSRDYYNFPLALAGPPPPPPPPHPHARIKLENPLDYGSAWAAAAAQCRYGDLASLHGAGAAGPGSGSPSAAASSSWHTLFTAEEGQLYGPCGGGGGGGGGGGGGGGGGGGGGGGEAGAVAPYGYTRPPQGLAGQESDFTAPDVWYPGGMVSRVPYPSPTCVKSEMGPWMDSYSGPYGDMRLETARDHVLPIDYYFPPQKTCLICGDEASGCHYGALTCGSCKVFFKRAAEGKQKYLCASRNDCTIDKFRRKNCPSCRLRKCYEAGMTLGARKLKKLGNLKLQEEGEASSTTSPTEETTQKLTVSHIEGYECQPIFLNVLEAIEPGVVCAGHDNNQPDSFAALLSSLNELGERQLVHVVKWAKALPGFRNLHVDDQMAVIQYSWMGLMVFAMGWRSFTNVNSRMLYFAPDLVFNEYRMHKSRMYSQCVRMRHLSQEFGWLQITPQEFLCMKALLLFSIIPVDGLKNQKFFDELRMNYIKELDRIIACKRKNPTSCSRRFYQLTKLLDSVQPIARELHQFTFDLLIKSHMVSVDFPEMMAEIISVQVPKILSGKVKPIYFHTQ

CC(O)C(C)O (configuration not stated)
not listed: [19] | [20]
inactive: all other assays above

CC(C)(O)C(=O)O
not listed: [8] | [9] | [14] | [18] | [19] | [20]
inactive: all other assays above

CC(C(=O)O)c1ccc2c(c1)Cc1cccnc1O2 (configuration not stated)
not listed: [17] | [20]
inactive: all other assays above

C/C=C1\[C@H]2C=C(C)C[C@]1(N)c1ccc(=O)[nH]c1C2
not listed: [19] | [20]
inactive: all other assays above

CC(C)(C)c1cc(C=O)cc(C(C)(C)C)c1O
not listed: [19]
inactive: all other assays above

CCOc1ccc2c(c1)C(C)CC(C)(C)N2 (configuration not stated)
not listed: [6] | [12] | [20]
inactive: all other assays above

CC(C)=CCC/C(C)=C/C=N/O
not listed: [7] | [12] | [13] | [14] | [16] | [19]
inactive: all other assays above

NC(=O)c1ccccc1
not listed: [16]
inactive: all other assays above
